Compounds without any hit were thinned out: in the full panel of roughly 83,000, 20% have a hit.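 The endpoint reported here, percent growth, reads 100 for growth as untreated, 0 for no net growth and -100 for all cells dead.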 Calls of active or inactive are those of the source. How the source made its calls: active means growth percent below 10; inactive means the rest.
Columns and labels:
Assay in all cases: NCI-60 one-dose screen, 48 h (100 = growth as untreated, 0 = no growth, -100 = all killed)
Conditions in all cases: 10 µM unless noted
DU-145 prostate = system: DU-145 prostate
K-562 leukemia = system: K-562 leukemia
MALME-3M melanoma = system: MALME-3M melanoma
MDA-MB-231 breast = system: MDA-MB-231 breast
RXF 393 renal = system: RXF 393 renal
SF-268 CNS = system: SF-268 CNS
SF-295 CNS = system: SF-295 CNS
SF-539 CNS = system: SF-539 CNS
UACC-257 melanoma = system: UACC-257 melanoma
M14 melanoma = system: M14 melanoma
HCT-15 colon = system: HCT-15 colon
HT29 colon = system: HT29 colon
SNB-75 CNS = system: SNB-75 CNS
SNB-19 CNS = system: SNB-19 CNS
U251 CNS = system: U251 CNS
PC-3 prostate = system: PC-3 prostate
SK-MEL-5 melanoma = system: SK-MEL-5 melanoma
UACC-62 melanoma = system: UACC-62 melanoma
LOX IMVI melanoma = system: LOX IMVI melanoma
SK-MEL-28 melanoma = system: SK-MEL-28 melanoma

Measured: growth

CN1CCN(Cc2ccc(NC(=O)c3cncc(C#Cc4cnc(N)c5ncccc45)c3)cc2Cl)CC1
active: K-562 leukemia -28.9% | U251 CNS -64.6%
inactive: DU-145 prostate 77.1% | MALME-3M melanoma 54.2% | MDA-MB-231 breast 16.2% | RXF 393 renal 21.8% | SF-268 CNS 98.7% | SF-295 CNS 101% | SF-539 CNS 83.1% | UACC-257 melanoma 89.7% | M14 melanoma 84.4% | HCT-15 colon 63.8% | HT29 colon 52.4% | SNB-75 CNS 105% | SNB-19 CNS 106% | PC-3 prostate 91.6% | SK-MEL-5 melanoma 78.4% | UACC-62 melanoma 98.5% | LOX IMVI melanoma 86.5% | SK-MEL-28 melanoma 45.1%

CCCCCCCCCCCCCCCCCCOc1ccccc1CC(=O)OCC[N+]1(C)CCCCC1
inactive: DU-145 prostate 71.6% | K-562 leukemia 22.6% | MALME-3M melanoma 45.3% | MDA-MB-231 breast 10.3% | SF-268 CNS 43.5% | SF-295 CNS 73.6% | SF-539 CNS 68.6% | UACC-257 melanoma 80.6% | M14 melanoma 34.7% | HCT-15 colon 86.3% | HT29 colon 31.7% | SNB-75 CNS 46.3% | SNB-19 CNS 50.6% | U251 CNS 36.9% | UACC-62 melanoma 33.8% | SK-MEL-28 melanoma 62.5%
active: RXF 393 renal -3.91% | PC-3 prostate 3.03% | SK-MEL-5 melanoma -2.94% | LOX IMVI melanoma 1.71%

Oc1cccc2c1NCCC2
active: MALME-3M melanoma -0.428% | MDA-MB-231 breast 6.35% | SF-295 CNS 0.338% | SNB-75 CNS 0.864% | PC-3 prostate 9.22% | SK-MEL-5 melanoma -51.2% | UACC-62 melanoma 5.24%
inactive: DU-145 prostate 34.8% | K-562 leukemia 13.5% | RXF 393 renal 43.9% | SF-268 CNS 35.3% | SF-539 CNS 26.4% | UACC-257 melanoma 12.4% | M14 melanoma 31.4% | HCT-15 colon 21.4% | HT29 colon 79.5% | SNB-19 CNS 14.9% | U251 CNS 14.7% | LOX IMVI melanoma 16.4% | SK-MEL-28 melanoma 49.5%

COc1ccc(/C(C)=C(\c2ccc(Cl)cc2)c2ccc(OCCCN(C)C)cc2)cc1
active: K-562 leukemia 1.91% | HT29 colon 1.29%
inactive: DU-145 prostate 90.4% | MALME-3M melanoma 64.5% | MDA-MB-231 breast 78.9% | RXF 393 renal 70.1% | SF-268 CNS 77.4% | SF-295 CNS 85.7% | SF-539 CNS 82.5% | UACC-257 melanoma 89.1% | M14 melanoma 36.8% | HCT-15 colon 20.4% | SNB-75 CNS 97.2% | SNB-19 CNS 73.8% | U251 CNS 41% | PC-3 prostate 68.2% | SK-MEL-5 melanoma 37.8% | UACC-62 melanoma 83.9% | LOX IMVI melanoma 22.1% | SK-MEL-28 melanoma 75.1%

C#CCOc1ccc(C2=NN(C)C3N=C(Cl)c4ncn(C)c4N23)cc1OCC#C (stereo not given)
inactive: DU-145 prostate 104% | K-562 leukemia 93.5% | MALME-3M melanoma 112% | MDA-MB-231 breast 95.9% | RXF 393 renal 82.7% | SF-268 CNS 105% | SF-295 CNS 94.3% | SF-539 CNS 90% | UACC-257 melanoma 97.2% | M14 melanoma 104% | HCT-15 colon 92.1% | HT29 colon 103% | SNB-75 CNS 97.6% | SNB-19 CNS 103% | U251 CNS 98.7% | PC-3 prostate 91.1% | SK-MEL-5 melanoma 86.1% | UACC-62 melanoma 84.3% | LOX IMVI melanoma 89.2% | SK-MEL-28 melanoma 96.5%

COc1ccc(C(=O)/C=C/c2ccc(Cl)cc2)cc1S(N)(=O)=O
active: K-562 leukemia 3.05% | M14 melanoma -57.3% | PC-3 prostate -55.6%
inactive: DU-145 prostate 90.8% | MALME-3M melanoma 90.1% | MDA-MB-231 breast 65.8% | RXF 393 renal 97.4% | SF-268 CNS 91.7% | SF-295 CNS 98.3% | SF-539 CNS 17.7% | UACC-257 melanoma 87.1% | HCT-15 colon 26.3% | HT29 colon 43.6% | SNB-75 CNS 82.5% | SNB-19 CNS 14% | U251 CNS 32% | SK-MEL-5 melanoma 85.7% | UACC-62 melanoma 46.4% | LOX IMVI melanoma 10.6% | SK-MEL-28 melanoma 97.8%

Cc1nc2sc(C(=O)Nc3ccccc3)c(N)c2cc1C(O)c1ccccc1 (stereo not given)
inactive: DU-145 prostate 18.1% | MALME-3M melanoma 60.8% | MDA-MB-231 breast 16.7% | RXF 393 renal 40% | SF-268 CNS 47.9% | UACC-257 melanoma 72.5% | M14 melanoma 20.3% | HT29 colon 11.9% | SNB-75 CNS 36.9% | SNB-19 CNS 23.5% | U251 CNS 16.9% | PC-3 prostate 21.6% | UACC-62 melanoma 34.6% | LOX IMVI melanoma 26.9% | SK-MEL-28 melanoma 65.7%
active: K-562 leukemia 7.04% | SF-295 CNS 4.69% | SF-539 CNS -5.44% | HCT-15 colon 9.11% | SK-MEL-5 melanoma 4.19%

CCCN1C2CCC1/C(=C\c1ccc(OC)cc1)C(=O)/C2=C/c1ccc(OC)cc1
inactive: DU-145 prostate 90% | K-562 leukemia 35.6% | MALME-3M melanoma 57.5% | MDA-MB-231 breast 74.9% | RXF 393 renal 92.4% | SF-268 CNS 83.9% | SF-295 CNS 76.7% | SF-539 CNS 105% | UACC-257 melanoma 44.4% | M14 melanoma 62.1% | HCT-15 colon 71.1% | HT29 colon 58% | SNB-75 CNS 84.9% | SNB-19 CNS 86.7% | U251 CNS 70.3% | PC-3 prostate 64% | SK-MEL-5 melanoma 64.1% | UACC-62 melanoma 49.7% | LOX IMVI melanoma 74.8% | SK-MEL-28 melanoma 82.7%

C=C(c1ccc(C(=O)O)c(F)c1)c1cc2c(cc1C)C(C)(C)C=CC2(C)C
inactive: DU-145 prostate 94.7% | K-562 leukemia 73.9% | MALME-3M melanoma 54.4% | MDA-MB-231 breast 88% | RXF 393 renal 96.9% | SF-268 CNS 74.3% | SF-295 CNS 66.5% | SF-539 CNS 72.2% | UACC-257 melanoma 80.5% | M14 melanoma 91.1% | HCT-15 colon 79.3% | HT29 colon 80.7% | SNB-75 CNS 89.9% | SNB-19 CNS 67.9% | U251 CNS 65.7% | PC-3 prostate 70.3% | SK-MEL-5 melanoma 69.7% | UACC-62 melanoma 81.1% | LOX IMVI melanoma 81.4% | SK-MEL-28 melanoma 98.4%

C=CCn1c(SCC(=O)Nc2ccc(C(=O)/C=C/c3ccc(Cl)cc3)cc2)nnc1-c1ccccc1
inactive: DU-145 prostate 93.7% | K-562 leukemia 76.3% | MALME-3M melanoma 98.7% | MDA-MB-231 breast 101% | RXF 393 renal 118% | SF-268 CNS 84.7% | SF-295 CNS 94.9% | SF-539 CNS 96.6% | UACC-257 melanoma 111% | M14 melanoma 94.4% | HCT-15 colon 87.7% | HT29 colon 89.2% | SNB-75 CNS 70.8% | SNB-19 CNS 92.6% | U251 CNS 94.3% | PC-3 prostate 75.2% | SK-MEL-5 melanoma 98.7% | UACC-62 melanoma 85.1% | LOX IMVI melanoma 92.3% | SK-MEL-28 melanoma 90.2%

CCOC(=O)CSc1nc2sc3c(c2c(=O)n1-c1ccccc1)CCCCC3
inactive: DU-145 prostate 108% | K-562 leukemia 98.4% | MALME-3M melanoma 109% | MDA-MB-231 breast 105% | RXF 393 renal 119% | SF-268 CNS 104% | SF-295 CNS 96.3% | SF-539 CNS 101% | UACC-257 melanoma 96.8% | M14 melanoma 108% | HCT-15 colon 104% | HT29 colon 102% | SNB-75 CNS 112% | SNB-19 CNS 89.2% | U251 CNS 93.4% | PC-3 prostate 109% | SK-MEL-5 melanoma 97.6% | UACC-62 melanoma 99.5% | LOX IMVI melanoma 101% | SK-MEL-28 melanoma 112%

COc1cccc2cc(N(C)c3nc(C)nc4c3CCC4)ccc12
active: DU-145 prostate 5.3% | SF-539 CNS -0.597% | M14 melanoma 6.91% | HCT-15 colon 8.06% | HT29 colon 2.44% | U251 CNS 5.05% | PC-3 prostate 9.9% | SK-MEL-5 melanoma -35.5%
inactive: K-562 leukemia 10.4% | MALME-3M melanoma 57.4% | MDA-MB-231 breast 24.8% | RXF 393 renal 44% | SF-268 CNS 25.9% | SF-295 CNS 15.3% | UACC-257 melanoma 59.1% | SNB-75 CNS 30.5% | SNB-19 CNS 30.4% | UACC-62 melanoma 20.3% | LOX IMVI melanoma 19.3% | SK-MEL-28 melanoma 70.7%

CC(=O)Cc1nsc(NC(=O)c2cc(-c3cc(Cl)ccc3Cl)oc2C)n1
inactive: DU-145 prostate 110% | K-562 leukemia 102% | MALME-3M melanoma 113% | MDA-MB-231 breast 101% | RXF 393 renal 103% | SF-268 CNS 98.8% | SF-295 CNS 99.6% | SF-539 CNS 102% | UACC-257 melanoma 93.8% | M14 melanoma 102% | HCT-15 colon 103% | HT29 colon 107% | SNB-75 CNS 94.7% | SNB-19 CNS 102% | U251 CNS 97.4% | PC-3 prostate 96.8% | SK-MEL-5 melanoma 99.1% | UACC-62 melanoma 95% | LOX IMVI melanoma 96.3% | SK-MEL-28 melanoma 108%

C=CCNc1ccc2c3c(cccc13)C(=O)N(CC=C)C2=O
inactive: DU-145 prostate 102% | K-562 leukemia 96.7% | MALME-3M melanoma 111% | MDA-MB-231 breast 88.9% | RXF 393 renal 99.7% | SF-268 CNS 96.2% | SF-295 CNS 106% | SF-539 CNS 93.7% | UACC-257 melanoma 114% | M14 melanoma 108% | HCT-15 colon 97.4% | HT29 colon 105% | SNB-75 CNS 90.4% | SNB-19 CNS 100% | U251 CNS 103% | PC-3 prostate 69.3% | SK-MEL-5 melanoma 88.9% | UACC-62 melanoma 75.8% | LOX IMVI melanoma 92% | SK-MEL-28 melanoma 103%
